The supplement of paper PMC11732987, “Enantioselective OTUD7B fragment discovery through chemoproteomics screening and high-throughput optimisation” (Communications Chemistry, 2025)

Tests used:
Test in all cases: log2 ratio of Biotin-Ahx-Ub-VS probe labelling (fragment/DMSO); higher = less target engagement (more negative = stronger competition), active = hit call of the paper (q ≤ 0.05, log2 ratio ≤ -1)
Conditions in all cases: compound concentration: 200 uM; treatment time: 3 h
USP34 = USP34 (UniProt Q70CQ2)
In short: (§1)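 Labelling with Biotin-Ahx-Ub-VS (0.5 µM final, 1 h) followed a 3 h triplicate treatment of HEK293T lysate (495 µg per sample, Tris/CHAPS/IGEPAL buffer with protease inhibitors) with fragment at 200 µM or vehicle. Labelled DUBs were NeutrAvidin-enriched, digested with LysC and trypsin, and run by diaPASEF LC-MS/MS. The values, average log2 fragment/vehicle ratios by unpaired t-test, come from global-median-normalised Spectronaut label-free quantities. Proteins with ≥2 unique peptides were used.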

USP36 = biological target: T1, USP36 (UniProt Q9P275)
T1 sequence (whole entry): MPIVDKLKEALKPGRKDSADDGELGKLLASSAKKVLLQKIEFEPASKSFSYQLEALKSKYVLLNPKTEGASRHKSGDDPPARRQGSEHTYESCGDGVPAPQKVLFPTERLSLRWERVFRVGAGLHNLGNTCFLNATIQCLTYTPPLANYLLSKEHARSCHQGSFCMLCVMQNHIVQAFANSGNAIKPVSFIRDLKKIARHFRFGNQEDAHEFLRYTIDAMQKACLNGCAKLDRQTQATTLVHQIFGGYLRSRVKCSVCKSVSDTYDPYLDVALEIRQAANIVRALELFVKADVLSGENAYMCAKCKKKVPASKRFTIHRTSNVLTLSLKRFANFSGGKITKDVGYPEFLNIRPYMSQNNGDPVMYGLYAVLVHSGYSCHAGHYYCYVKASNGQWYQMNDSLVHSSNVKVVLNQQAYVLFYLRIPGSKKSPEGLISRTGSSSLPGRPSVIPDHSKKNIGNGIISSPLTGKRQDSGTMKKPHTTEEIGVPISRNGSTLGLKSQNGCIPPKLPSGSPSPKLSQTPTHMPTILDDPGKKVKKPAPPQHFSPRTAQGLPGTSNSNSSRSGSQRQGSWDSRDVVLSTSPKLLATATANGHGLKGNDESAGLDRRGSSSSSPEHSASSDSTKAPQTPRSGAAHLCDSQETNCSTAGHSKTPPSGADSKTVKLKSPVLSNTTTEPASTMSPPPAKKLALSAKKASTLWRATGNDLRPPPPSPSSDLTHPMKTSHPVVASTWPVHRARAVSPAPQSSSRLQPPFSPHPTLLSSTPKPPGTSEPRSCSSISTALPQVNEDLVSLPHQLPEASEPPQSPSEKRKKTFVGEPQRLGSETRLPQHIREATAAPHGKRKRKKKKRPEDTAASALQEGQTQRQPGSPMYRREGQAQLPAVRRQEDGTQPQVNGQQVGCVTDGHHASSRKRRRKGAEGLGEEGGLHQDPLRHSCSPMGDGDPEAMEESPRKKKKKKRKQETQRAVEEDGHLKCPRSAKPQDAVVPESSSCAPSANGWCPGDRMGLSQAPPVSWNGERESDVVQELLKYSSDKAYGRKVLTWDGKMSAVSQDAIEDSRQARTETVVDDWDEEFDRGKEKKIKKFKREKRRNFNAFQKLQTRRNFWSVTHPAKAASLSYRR
In short: as §1

USP38 = biological target: T2, USP38 (UniProt Q8NB14)
T2 sequence (whole entry): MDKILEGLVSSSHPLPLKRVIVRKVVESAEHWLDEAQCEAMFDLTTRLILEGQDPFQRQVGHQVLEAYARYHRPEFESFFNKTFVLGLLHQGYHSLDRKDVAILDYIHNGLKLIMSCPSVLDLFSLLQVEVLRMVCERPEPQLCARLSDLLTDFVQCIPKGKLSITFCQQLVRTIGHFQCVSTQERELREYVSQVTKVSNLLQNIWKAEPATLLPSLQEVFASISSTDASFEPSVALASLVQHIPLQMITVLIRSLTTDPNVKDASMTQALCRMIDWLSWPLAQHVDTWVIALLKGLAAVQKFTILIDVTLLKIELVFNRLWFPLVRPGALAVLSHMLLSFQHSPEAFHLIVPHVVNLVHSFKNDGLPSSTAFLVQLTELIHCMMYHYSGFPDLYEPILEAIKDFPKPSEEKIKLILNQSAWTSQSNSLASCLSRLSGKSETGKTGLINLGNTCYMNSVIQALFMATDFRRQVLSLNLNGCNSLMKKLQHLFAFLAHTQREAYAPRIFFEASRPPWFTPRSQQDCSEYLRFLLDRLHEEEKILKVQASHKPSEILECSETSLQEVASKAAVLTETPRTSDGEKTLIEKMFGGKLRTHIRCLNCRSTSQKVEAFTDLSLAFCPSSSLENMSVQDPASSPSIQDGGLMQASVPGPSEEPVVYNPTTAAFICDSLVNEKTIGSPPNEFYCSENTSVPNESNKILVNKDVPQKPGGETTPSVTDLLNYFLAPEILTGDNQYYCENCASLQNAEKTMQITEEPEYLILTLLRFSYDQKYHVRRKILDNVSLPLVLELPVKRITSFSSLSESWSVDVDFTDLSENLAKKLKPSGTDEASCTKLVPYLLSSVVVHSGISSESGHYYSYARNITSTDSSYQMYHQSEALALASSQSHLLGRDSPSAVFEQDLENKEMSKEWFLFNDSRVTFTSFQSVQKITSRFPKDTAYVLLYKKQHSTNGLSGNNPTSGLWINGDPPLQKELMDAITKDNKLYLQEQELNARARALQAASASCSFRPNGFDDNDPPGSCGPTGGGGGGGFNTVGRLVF
In short: as §1

USP39 = biological target: T3, USP39 (UniProt Q53GS9)
T3 sequence (whole entry): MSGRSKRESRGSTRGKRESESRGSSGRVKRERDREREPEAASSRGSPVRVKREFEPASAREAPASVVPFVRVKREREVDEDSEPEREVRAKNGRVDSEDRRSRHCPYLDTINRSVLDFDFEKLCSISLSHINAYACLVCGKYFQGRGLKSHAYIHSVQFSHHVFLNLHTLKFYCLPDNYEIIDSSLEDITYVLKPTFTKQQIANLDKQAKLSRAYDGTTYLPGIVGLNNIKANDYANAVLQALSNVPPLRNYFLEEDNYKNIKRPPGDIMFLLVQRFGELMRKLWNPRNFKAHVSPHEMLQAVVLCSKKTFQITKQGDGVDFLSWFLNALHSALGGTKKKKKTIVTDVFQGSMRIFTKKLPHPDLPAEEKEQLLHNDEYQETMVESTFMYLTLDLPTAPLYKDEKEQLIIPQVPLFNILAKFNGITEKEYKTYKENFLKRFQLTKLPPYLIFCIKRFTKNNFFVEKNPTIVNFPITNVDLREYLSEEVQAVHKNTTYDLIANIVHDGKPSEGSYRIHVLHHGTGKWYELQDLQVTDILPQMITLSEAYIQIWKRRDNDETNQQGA
In short: as §1

USP4 = biological target: T4, USP4 (UniProt Q13107)
T4 sequence (whole entry): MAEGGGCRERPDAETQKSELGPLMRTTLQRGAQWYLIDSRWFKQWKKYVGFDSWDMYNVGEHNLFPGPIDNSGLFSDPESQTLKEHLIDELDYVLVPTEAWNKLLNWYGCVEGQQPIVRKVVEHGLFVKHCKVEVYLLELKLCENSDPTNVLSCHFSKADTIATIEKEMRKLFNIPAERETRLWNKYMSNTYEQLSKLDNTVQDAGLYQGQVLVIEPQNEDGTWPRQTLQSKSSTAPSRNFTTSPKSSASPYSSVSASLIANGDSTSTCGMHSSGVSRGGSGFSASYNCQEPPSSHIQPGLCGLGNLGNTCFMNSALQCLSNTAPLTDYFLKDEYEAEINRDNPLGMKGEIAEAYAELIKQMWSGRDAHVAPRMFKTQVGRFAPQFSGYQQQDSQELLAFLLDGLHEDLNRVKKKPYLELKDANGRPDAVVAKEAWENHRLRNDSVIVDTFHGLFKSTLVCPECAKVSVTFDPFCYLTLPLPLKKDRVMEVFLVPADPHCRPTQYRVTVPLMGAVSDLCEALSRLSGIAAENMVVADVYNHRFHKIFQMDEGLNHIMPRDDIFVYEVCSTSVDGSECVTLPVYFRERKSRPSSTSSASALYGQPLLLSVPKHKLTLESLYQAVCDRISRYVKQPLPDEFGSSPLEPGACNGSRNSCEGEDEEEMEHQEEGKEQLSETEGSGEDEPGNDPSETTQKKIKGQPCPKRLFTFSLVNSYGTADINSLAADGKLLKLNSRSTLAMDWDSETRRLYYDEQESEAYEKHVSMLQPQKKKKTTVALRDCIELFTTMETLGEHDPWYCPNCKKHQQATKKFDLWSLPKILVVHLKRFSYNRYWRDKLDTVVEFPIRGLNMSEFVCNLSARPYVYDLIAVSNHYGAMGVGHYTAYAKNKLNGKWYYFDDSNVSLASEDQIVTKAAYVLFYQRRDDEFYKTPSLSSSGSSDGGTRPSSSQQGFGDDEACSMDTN
In short: as §1

Measured: log2 ratio of Biotin-Ahx-Ub-VS probe labelling

Sequence of USP34 (Q70CQ2 whole entry, the tested form may be a part): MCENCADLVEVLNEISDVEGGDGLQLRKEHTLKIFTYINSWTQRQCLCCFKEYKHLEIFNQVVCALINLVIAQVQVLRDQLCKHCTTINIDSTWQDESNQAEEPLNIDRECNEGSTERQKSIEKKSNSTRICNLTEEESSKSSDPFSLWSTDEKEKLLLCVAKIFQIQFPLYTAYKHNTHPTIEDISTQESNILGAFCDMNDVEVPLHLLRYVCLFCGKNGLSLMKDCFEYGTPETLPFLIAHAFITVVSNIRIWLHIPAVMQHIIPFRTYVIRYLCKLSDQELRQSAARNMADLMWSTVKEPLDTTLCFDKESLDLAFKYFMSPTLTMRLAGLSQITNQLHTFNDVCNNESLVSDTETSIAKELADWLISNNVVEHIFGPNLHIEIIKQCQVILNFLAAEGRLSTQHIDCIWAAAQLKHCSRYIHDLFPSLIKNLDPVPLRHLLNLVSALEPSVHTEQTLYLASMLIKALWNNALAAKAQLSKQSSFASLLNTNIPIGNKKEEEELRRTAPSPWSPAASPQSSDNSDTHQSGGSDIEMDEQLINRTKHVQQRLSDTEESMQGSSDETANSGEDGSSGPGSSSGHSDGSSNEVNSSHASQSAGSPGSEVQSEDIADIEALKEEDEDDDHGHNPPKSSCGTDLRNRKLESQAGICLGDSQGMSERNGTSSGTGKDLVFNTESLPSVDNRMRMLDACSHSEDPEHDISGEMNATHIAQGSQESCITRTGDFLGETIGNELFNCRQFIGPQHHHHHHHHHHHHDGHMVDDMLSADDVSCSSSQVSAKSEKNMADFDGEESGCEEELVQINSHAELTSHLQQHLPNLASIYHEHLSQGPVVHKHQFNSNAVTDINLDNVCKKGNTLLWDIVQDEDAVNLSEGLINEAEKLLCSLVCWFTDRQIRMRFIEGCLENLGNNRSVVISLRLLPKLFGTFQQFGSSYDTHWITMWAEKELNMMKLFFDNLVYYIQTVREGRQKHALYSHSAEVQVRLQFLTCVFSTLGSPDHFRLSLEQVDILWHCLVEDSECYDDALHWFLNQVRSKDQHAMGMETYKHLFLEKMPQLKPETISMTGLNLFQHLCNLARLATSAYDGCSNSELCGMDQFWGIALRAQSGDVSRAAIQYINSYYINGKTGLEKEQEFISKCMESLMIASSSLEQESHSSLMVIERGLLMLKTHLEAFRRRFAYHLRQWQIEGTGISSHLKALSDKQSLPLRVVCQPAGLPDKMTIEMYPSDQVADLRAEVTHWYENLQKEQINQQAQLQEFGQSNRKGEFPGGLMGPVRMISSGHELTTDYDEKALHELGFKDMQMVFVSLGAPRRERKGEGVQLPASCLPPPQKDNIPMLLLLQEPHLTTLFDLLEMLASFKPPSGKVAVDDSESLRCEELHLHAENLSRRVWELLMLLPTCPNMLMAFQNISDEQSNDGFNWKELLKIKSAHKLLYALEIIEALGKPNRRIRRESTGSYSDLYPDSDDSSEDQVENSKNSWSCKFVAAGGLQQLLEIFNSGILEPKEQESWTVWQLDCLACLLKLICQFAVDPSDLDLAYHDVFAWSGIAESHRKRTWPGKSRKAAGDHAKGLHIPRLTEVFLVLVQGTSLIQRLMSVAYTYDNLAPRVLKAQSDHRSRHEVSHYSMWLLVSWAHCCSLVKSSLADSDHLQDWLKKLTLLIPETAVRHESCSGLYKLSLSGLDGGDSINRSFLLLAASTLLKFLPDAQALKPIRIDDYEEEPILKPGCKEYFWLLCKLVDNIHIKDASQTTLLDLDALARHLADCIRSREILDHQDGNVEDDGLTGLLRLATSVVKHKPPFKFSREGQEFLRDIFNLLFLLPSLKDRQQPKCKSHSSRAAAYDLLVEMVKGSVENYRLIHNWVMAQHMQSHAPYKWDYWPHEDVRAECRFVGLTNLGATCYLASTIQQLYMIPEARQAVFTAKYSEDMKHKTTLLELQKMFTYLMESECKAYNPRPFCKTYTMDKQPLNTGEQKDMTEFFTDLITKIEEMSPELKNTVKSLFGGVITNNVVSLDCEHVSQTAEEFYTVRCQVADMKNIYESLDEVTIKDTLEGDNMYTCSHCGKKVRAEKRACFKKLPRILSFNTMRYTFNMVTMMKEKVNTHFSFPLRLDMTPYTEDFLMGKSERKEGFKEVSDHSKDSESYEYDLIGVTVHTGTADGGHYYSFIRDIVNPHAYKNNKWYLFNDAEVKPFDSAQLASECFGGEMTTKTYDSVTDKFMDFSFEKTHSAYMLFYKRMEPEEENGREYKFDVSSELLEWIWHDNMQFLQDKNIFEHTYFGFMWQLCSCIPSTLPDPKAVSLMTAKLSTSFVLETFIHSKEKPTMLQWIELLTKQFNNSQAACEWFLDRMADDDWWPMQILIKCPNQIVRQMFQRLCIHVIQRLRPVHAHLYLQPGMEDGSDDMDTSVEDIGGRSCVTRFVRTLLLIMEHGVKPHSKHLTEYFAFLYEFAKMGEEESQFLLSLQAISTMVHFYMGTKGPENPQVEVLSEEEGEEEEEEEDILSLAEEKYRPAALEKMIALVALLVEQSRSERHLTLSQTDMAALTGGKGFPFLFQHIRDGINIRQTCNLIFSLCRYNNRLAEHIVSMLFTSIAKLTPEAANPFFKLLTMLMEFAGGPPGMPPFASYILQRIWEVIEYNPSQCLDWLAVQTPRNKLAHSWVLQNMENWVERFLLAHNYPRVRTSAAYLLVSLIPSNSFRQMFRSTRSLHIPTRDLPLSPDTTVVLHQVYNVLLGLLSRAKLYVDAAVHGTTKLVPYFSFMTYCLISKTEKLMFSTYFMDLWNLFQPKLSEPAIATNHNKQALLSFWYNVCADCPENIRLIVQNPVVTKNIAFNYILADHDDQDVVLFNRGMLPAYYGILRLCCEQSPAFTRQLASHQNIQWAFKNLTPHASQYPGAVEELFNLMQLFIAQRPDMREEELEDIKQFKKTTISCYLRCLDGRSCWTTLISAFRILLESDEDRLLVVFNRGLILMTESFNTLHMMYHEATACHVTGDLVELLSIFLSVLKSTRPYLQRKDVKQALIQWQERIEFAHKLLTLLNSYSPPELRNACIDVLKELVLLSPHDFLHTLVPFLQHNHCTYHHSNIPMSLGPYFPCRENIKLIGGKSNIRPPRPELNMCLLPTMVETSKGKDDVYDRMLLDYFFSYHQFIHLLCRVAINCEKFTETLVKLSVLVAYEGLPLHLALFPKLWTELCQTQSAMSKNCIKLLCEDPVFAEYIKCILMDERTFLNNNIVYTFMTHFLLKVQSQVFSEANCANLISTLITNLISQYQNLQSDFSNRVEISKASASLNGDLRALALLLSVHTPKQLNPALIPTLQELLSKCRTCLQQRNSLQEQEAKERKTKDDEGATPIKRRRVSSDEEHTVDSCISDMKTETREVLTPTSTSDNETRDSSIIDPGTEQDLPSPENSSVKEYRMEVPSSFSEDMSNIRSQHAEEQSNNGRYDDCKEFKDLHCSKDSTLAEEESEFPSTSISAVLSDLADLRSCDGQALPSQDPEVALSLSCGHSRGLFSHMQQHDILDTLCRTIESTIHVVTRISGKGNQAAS

Cc1cnc2[nH]cc(CCNC(=O)CCl)c2c1
inactive: USP34 -0.162 | USP36 -0.31 | USP38 0.0877 | USP39 0.144 | USP4 -0.338
